# This is one part of a sample in which the strongest signals are shown more often than they occur.
# Assays:
# Assay in all cases: glycan array binding signal (z-score within array); higher = stronger binding
# Conditions in all cases: glycan notation: IUPAC condensed, linker removed
# [1] = molecular target: Gal(b1-4)GlcNAc(b1-2)[Gal(b1-4)GlcNAc(b1-4)]Man(a1-3)[GlcNAc(b1-4)][Gal(b1-4)GlcNAc(b1-2)Man(a1-6)]Man(b1-4)GlcNAc(b1-4)GlcNAc
# Method in brief: (§1)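 The binding signal is a Z-score computed within each array. Data were drawn from 3228 arrays in the Consortium for Functional Glycomics database, restricted to those with a known protein sequence. Scores were averaged over arrays of the same protein sequence at different concentrations or buffers, and over linkers, and negative values can be taken as non-binding.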
# [2] = molecular target: Gal(b1-4)GlcNAc(b1-2)[Gal(b1-4)GlcNAc(b1-6)]Man(a1-6)[Gal(b1-4)GlcNAc(b1-2)Man(a1-3)]Man(b1-4)GlcNAc(b1-4)[Fuc(a1-6)]GlcNAc
# Method in brief: as §1
# [3] = molecular target: Gal(b1-4)GlcNAc(b1-2)[Gal(b1-4)GlcNAc(b1-6)]Man(a1-6)[GlcNAc(b1-4)][Gal(b1-4)GlcNAc(b1-2)[Gal(b1-4)GlcNAc(b1-4)]Man(a1-3)]Man(b1-4)GlcNAc(b1-4)[Fuc(a1-6)]GlcNAc
# Method in brief: as §1
# [4] = molecular target: Gal(b1-4)GlcNAc(b1-3)Gal(b1-3)GalNAc
# Method in brief: as §1
# [5] = molecular target: Gal(b1-4)GlcNAc(b1-3)Gal(b1-4)GlcNAc(b1-2)Man(a1-3)[Gal(b1-4)GlcNAc(b1-3)Gal(b1-4)GlcNAc(b1-2)Man(a1-6)]Man(b1-4)GlcNAc(b1-4)[Fuc(a1-6)]GlcNAc
# Method in brief: as §1
# [6] = molecular target: Gal(b1-4)GlcNAc(b1-3)Gal(b1-4)GlcNAc(b1-2)[Gal(b1-4)GlcNAc(b1-3)Gal(b1-4)GlcNAc(b1-6)]Man(a1-6)[Gal(b1-4)GlcNAc(b1-3)Gal(b1-4)GlcNAc(b1-2)Man(a1-3)]Man(b1-4)GlcNAc(b1-4)[Fuc(a1-6)]GlcNAc
# Method in brief: as §1
# [7] = molecular target: Gal(b1-4)GlcNAc(b1-3)Gal(b1-4)GlcNAc(b1-3)Gal(b1-4)GlcNAc(b1-3)Gal(b1-4)GlcNAc(b1-2)Man(a1-3)[Gal(b1-4)GlcNAc(b1-3)Gal(b1-4)GlcNAc(b1-3)Gal(b1-4)GlcNAc(b1-3)Gal(b1-4)GlcNAc(b1-2)Man(a1-6)]Man(b1-4)GlcNAc(b1-4)[Fuc(a1-6)]GlcNAc
# Method in brief: as §1
# [8] = molecular target: Gal(b1-4)GlcNAc(b1-3)Gal(b1-4)GlcNAc(b1-3)Gal(b1-4)GlcNAc(b1-3)Gal(b1-4)GlcNAc(b1-2)[Gal(b1-4)GlcNAc(b1-3)Gal(b1-4)GlcNAc(b1-3)Gal(b1-4)GlcNAc(b1-3)Gal(b1-4)GlcNAc(b1-6)]Man(a1-6)[Gal(b1-4)GlcNAc(b1-3)Gal(b1-4)GlcNAc(b1-3)Gal(b1-4)GlcNAc(b1-3)Gal(b1-4)GlcNAc(b1-2)Man(a1-3)]Man(b1-4)GlcNAc(b1-4)[Fuc(a1-6)]GlcNAc
# Method in brief: as §1
# Gal3S(b1-3)GalNAc = molecular target: Gal3S(b1-3)GalNAc
# Method in brief: as §1
# [9] = molecular target: Gal3S(b1-4)[Fuc(a1-3)]GlcNAc6S
# Method in brief: as §1
# Gal6P(b1-4)GlcNAc = molecular target: Gal6P(b1-4)GlcNAc
# Method in brief: as §1
# GalNAc(a1-3)GalNAc = molecular target: GalNAc(a1-3)GalNAc
# Method in brief: as §1
# GalNAc(b1-4)GlcNAc = molecular target: GalNAc(b1-4)GlcNAc
# Method in brief: as §1
# [10] = molecular target: GalNAc(b1-4)GlcNAc(b1-2)Man(a1-3)[GalNAc(b1-4)GlcNAc(b1-2)Man(a1-6)]Man(b1-4)GlcNAc(b1-4)GlcNAc
# Method in brief: as §1
# GalNAc(b1-4)GlcNAc6S = molecular target: GalNAc(b1-4)GlcNAc6S
# Method in brief: as §1
# [11] = molecular target: GlcNAc(a1-4)Gal(b1-4)GlcNAc(b1-3)Gal(b1-4)[Fuc(a1-3)]GlcNAc(b1-3)Gal(b1-4)[Fuc(a1-3)]GlcNAc
# Method in brief: as §1
# [12] = molecular target: GlcNAc(b1-3)Gal(b1-4)GlcNAc(b1-6)[GlcNAc(b1-3)]Gal(b1-4)GlcNAc
# Method in brief: as §1
# GlcNAc(b1-3)Man = molecular target: GlcNAc(b1-3)Man
# Method in brief: as §1
# [13] = molecular target: Neu5Ac(a2-3)Gal(b1-3)GalNAc(b1-4)[Neu5Ac(a2-3)]Gal(b1-4)Glc
# Method in brief: as §1
# [14] = molecular target: Neu5Ac(a2-3)Gal(b1-3)GlcNAc(b1-2)Man(a1-3)[Neu5Ac(a2-3)Gal(b1-3)GlcNAc(b1-2)Man(a1-6)]Man(b1-4)GlcNAc(b1-4)GlcNAc
# Method in brief: as §1
# [15] = molecular target: Neu5Ac(a2-3)Gal(b1-4)GlcNAc(b1-3)Gal(b1-4)GlcNAc(b1-6)[Gal(b1-3)]GalNAc
# Method in brief: as §1
# [16] = molecular target: Neu5Ac(a2-3)Gal(b1-4)[Fuc(a1-3)]GlcNAc(b1-3)Gal
# Method in brief: as §1
# [17] = molecular target: Neu5Ac(a2-6)Gal(b1-4)GlcNAc(b1-3)Gal(b1-4)GlcNAc
# Method in brief: as §1
# [18] = molecular target: Neu5Ac(a2-6)Gal(b1-4)GlcNAc(b1-3)Gal(b1-4)GlcNAc(b1-3)Gal(b1-4)GlcNAc(b1-2)Man(a1-3)[Neu5Ac(a2-6)Gal(b1-4)GlcNAc(b1-3)Gal(b1-4)GlcNAc(b1-3)Gal(b1-4)GlcNAc(b1-2)Man(a1-6)]GalNAc
# Method in brief: as §1
# [19] = molecular target: Neu5Ac(a2-6)Gal(b1-4)GlcNAc(b1-3)GalNAc
# Method in brief: as §1
# [20] = molecular target: Neu5Ac(a2-6)Gal(b1-4)GlcNAc(b1-6)GalNAc
# Method in brief: as §1
# [21] = molecular target: Neu5Ac(a2-8)Neu5Ac(a2-3)[GalNAc(b1-4)]Gal(b1-4)Glc
# Method in brief: as §1
# [22] = molecular target: Neu5Ac(a2-8)Neu5Ac(a2-8)Neu5Ac(a2-8)Neu5Ac(a2-3)[GalNAc(b1-4)]Gal(b1-4)Glc
# Method in brief: as §1
# [23] = molecular target: Neu5Gc(a2-3)Gal(b1-3)[Fuc(a1-4)]GlcNAc
# Method in brief: as §1
binder,measurement,setting,value
"SHCBP1-GST (Homo sapiens), Q8NEM2 (protein) MADGSLTGGGLEAAAMAPERMGWAVEQELASLEKGLFQDEDSCSDCSYRDKPGSSLQSFMPEGKTFFPEIFQTNQLLFYERFRAYQDYILADCKASEVQEFTAEFLEKVLEPSGWRAVWHTNVFKVLVEITDVDFAALKAVVRLAEPYLCDSQVSTFTMECMKELLDLKEHRLPLQELWVVFDDSGVFDQTALAIEHVRFFYQNIWRSWDEEEEDEYDYFVRCVEPRLRLHYDILEDRVPSGLIVDYHNLLSQCEESYRKFLNLRSSLSNCNSDSEQENISMVEGLKLYSEMEQLKQKLKLIENPLLRYVFGYQKNSNIQAKGVRSSGQKITHVVSSTMMAGLLRSLLTDRLCQEPGEEEREIQFHSDPLSAINACFEGDTVIVCPGHYVVHGTFSIADSIELEGYGLPDDIVIEKRGKGDTFVDCTGADIKISGIKFVQHDAVEGILIVHRGKTTLENCVLQCETTGVTVRTSAEFLMKNSDLYGAKGAGIEIYPGSQCTLSDNGIHHCKEGILIKDFLDEHYDIPKISMVNNIIHNNEGYGVVLVKPTIFSDLQENAEDGTEENKALKIQTSGEPDVAERVDLEELIECATGKMELCARTDPSEQVEGNCEIVNELIAASTQKGQIKKKRLSELGITQADDNLMSQEMFVGIVGNQFKWNGKGSFGTFLF",glycan array binding signal (z-score),[1],0.176
same,glycan array binding signal (z-score),[2],5.01
same,glycan array binding signal (z-score),[3],-0.032
same,glycan array binding signal (z-score),[4],-0.645
same,glycan array binding signal (z-score),[5],0.801
same,glycan array binding signal (z-score),[6],2.1
same,glycan array binding signal (z-score),[7],3.03
same,glycan array binding signal (z-score),[8],0.056
same,glycan array binding signal (z-score),Gal3S(b1-3)GalNAc,-0.165
same,glycan array binding signal (z-score),[9],-0.428
same,glycan array binding signal (z-score),Gal6P(b1-4)GlcNAc,-0.929
same,glycan array binding signal (z-score),GalNAc(a1-3)GalNAc,-0.406
same,glycan array binding signal (z-score),GalNAc(b1-4)GlcNAc,-0.137
same,glycan array binding signal (z-score),[10],2.96
same,glycan array binding signal (z-score),GalNAc(b1-4)GlcNAc6S,-0.496
same,glycan array binding signal (z-score),[11],2.67
same,glycan array binding signal (z-score),[12],-0.274
same,glycan array binding signal (z-score),GlcNAc(b1-3)Man,-0.054
same,glycan array binding signal (z-score),[13],0.166
same,glycan array binding signal (z-score),[14],-0.428
same,glycan array binding signal (z-score),[15],-0.09
same,glycan array binding signal (z-score),[16],-0.924
same,glycan array binding signal (z-score),[17],-1.12
same,glycan array binding signal (z-score),[18],2.65
same,glycan array binding signal (z-score),[19],2.41
same,glycan array binding signal (z-score),[20],-0.322
same,glycan array binding signal (z-score),[21],-0.847
same,glycan array binding signal (z-score),[22],0.231
same,glycan array binding signal (z-score),[23],0.247
